Measured values taken from PubChem BioAssay.
Several values for one entry are separate records, joined by “and”; a condition that tells them apart may be missing. Equal values may be shown once. Activity calls are given as the source filed them.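 The calls were made as follows: active = at least 20% inhibition of 6-phosphogluconate dehydrogenase activity; inactive = the rest.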 Where a SMILES comes first, the peptide text is derived from it.

molecular target: 6-phosphogluconate dehydrogenase, decarboxylating (Homo sapiens) (UniProt P52209); assay: inhibition of human phosphogluconate dehydrogenase – biochemical, recombinant enzyme, NADPH absorbance, primary screen (AID 1159550); conditions: recombinant 6PGD, NADPH absorbance 341 nm; at 10 µM; stronger effect = higher value
Sequence (P52209 whole entry, looked up): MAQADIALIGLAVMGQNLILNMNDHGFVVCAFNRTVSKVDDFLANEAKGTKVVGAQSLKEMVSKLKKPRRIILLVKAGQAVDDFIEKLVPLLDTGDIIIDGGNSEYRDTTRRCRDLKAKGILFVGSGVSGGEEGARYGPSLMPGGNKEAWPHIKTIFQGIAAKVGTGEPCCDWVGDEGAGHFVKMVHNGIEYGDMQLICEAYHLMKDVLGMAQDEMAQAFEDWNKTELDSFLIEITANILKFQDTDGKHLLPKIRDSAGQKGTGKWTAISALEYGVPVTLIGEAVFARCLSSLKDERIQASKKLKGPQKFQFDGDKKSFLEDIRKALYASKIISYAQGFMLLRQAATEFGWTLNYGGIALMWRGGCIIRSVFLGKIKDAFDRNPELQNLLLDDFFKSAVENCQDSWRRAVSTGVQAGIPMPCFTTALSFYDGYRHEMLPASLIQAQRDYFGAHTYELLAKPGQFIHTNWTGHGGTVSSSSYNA

Compound	inhibition
CC(C)/C(O)=C1/C(=O)O[C@@H](c2ccoc2)[C@]2(C)C(O)[C@@H](O)[C@@]34OC5(C)OC67CC(C)(C(O)[C@]6(O)[C@@H](O)[C@]3(O5)C12)[C@H](CC(=O)O)[C@]74C (some centres not stated)	16.8% (inactive)
COc1cc(O)c2c(=O)c(-c3ccccc3)coc2c1	-1.53% (inactive)
CC1CCC(C(C)C)C(O)C1 (configuration not stated)	-10.6% (inactive)
COc1cc2c(cc1OC)[C@H]1Cc3ccc(OC)c(OC)c3CN1CC2	6.86% (inactive)
O=C(O)C=CC=Cc1ccccc1	8.52% (inactive)
CC(C)=CCC[C@](C)(O)C1CC=C(C)CC1 (some centres not stated)	1.33% (inactive)
CC(C)CC(NC(=O)CN)C(=O)NC(Cc1ccccc1)C(=O)O (stereo not drawn) (H-Gly-Leu-Phe-OH; configuration not given here)	6.11% (inactive)
CCCCC(CC)COC(=O)COc1cc(Cl)c(Cl)cc1Cl (configuration not stated)	4.06% (inactive)
OC[C@H]1O[C@@H](O[C@H]2[C@H](O)[C@@H](O)[C@H](O)O[C@@H]2CO)[C@H](O)[C@@H](O)[C@@H]1O	-3.99% (inactive)
CCC[C@H]1CC2=C(C[C@@H](CC)CC3=C1C(=O)OC3=O)C(=O)OC2=O	-4.81% (inactive)
CCCC(=O)OC1(C(=O)CO)CCC2C3CCC4=CC(=O)CCC4(C)C3C(O)CC21C (configuration not stated)	-0.0758% (inactive)
CC1(C)C(=O)C=C[C@]2(C)C3CC[C@@]4(C)[C@H](c5ccoc5)OC(=O)[C@H]5O[C@]54[C@]3(C)C(=O)C[C@@H]12 (some centres not stated)	1.03% (inactive)
COc1cc2c(cc1-c1coc3c4c(c(OC)cc3c1=O)OC(C)(C)C=C4)OCO2	8.44% (inactive)
COc1cc2c(cc1O)[C@@H](Cc1ccc(O)cc1)[N+](C)(C)CC2	16.9% (inactive)
CC12CCC3c4ccc(OC(=O)c5ccccc5)cc4CCC3C1CCC2=O (configuration not stated)	-9.5% (inactive)
CC(C)CCC[C@@H](C)[C@H]1CC[C@H]2[C@@H]3CC[C@H]4CC(=O)CC[C@]4(C)[C@H]3CC[C@]12C	-4.87% (inactive) and 3.54% (inactive)

Compound	inhibition
O=C(Oc1cc([C@H]2Oc3cc(O)cc(O)c3C[C@H]2O)cc2c([C@H]3Oc4cc(O)cc(O)c4C[C@H]3O)cc(O)c(OC(=O)c3cc(O)c(O)c(O)c3)c2c1=O)c1cc(O)c(O)c(O)c1	-0.352% (inactive)
Nc1nc2c(ncn2[C@H]2C[C@H](O)[C@@H](CO)O2)c(=O)[nH]1	-9.26% (inactive)
CC(C)=CCC[C@@H](C)[C@H]1CC[C@@]2(C)C3=C(CC[C@]12C)[C@@]1(C)CC[C@H](O)C(C)(C)[C@@H]1CC3	14.5% (inactive)
COc1ccc2c(c1)OC/C(=C/c1ccc(O)c(O)c1)C2=O	2.37% (inactive)
N[C@@H](Cc1ccccc1)C(=O)N[C@@H](Cc1ccc(O)cc1)C(=O)O (H-Phe-Tyr-OH)	-6.19% (inactive)
N[C@@H](COCc1ccccc1)C(=O)O	3.6% (inactive)
CC1(C)Oc2ccc3ccc(=O)oc3c2C[C@H]1O	1.49% (inactive)
CCC1(C2OC(C3OC(O)(CO)C(C)CC3C)CC2C)CCC(C2(C)CCC3(CC(O)C(C)C(C(C)C(OC)C(C)C(=O)O)O3)O2)O1 (configuration not stated)	3.18% (inactive)
COC(=O)[C@H](O)[C@H]1C(C)(C)C(=O)[C@@H]2C[C@]3(O)[C@@H]4CC(=O)O[C@@H](c5ccoc5)[C@]4(C)CC[C@@H]3[C@@]1(C)C2=O	1.04% (inactive)
C[C@H](CCC(=O)O)C1CC[C@H]2[C@@H]3CC[C@H]4C[C@H](O)CC[C@]4(C)[C@H]3C[C@H](O)[C@]12C (some centres not stated)	-1.43% (inactive)
C/C=C(\C)C(=O)O[C@@H]1[C@@H]2C=C3[C@@H]4CC(=O)O[C@@H](C5=CC(O)OC5=O)[C@]4(C)CC[C@@H]3[C@@](C)(C2=O)[C@@H]([C@@H](O)C(=O)OC)C1(C)C (some centres not stated)	0.726% (inactive)
CC(=O)Oc1cc2c(c(C)c1OC(C)=O)CC1OC13[C@@]2(C)CC[C@@]1(C)C2C[C@](C)(C(=O)O)CC[C@]2(C)CC[C@]31C (some centres not stated)	2.26% (inactive)
C=C(C)/C=C1/C=CC(=O)C(C)=C1	-4.6% (inactive)
COc1cc(O)c(C(=O)/C=C/c2ccccc2)c(OC)c1	-2.81% (inactive)
COc1cc2c(cc1O)[C@@H](Cc1ccc(O)cc1)N(C)CC2	0.499% (inactive)
COC(=O)[C@]1(C)CC[C@]2(C)CC[C@]3(C)C4=CCc5c(cc(OC(C)=O)c(OC(C)=O)c5C)[C@]4(C)CC[C@@]3(C)[C@@H]2C1	10.1% (inactive)
